# PubChem BioAssay AID1117283 (Broad Institute, 2014)
# Measured potencies and affinities stand elsewhere. Unmarked numbers belong to inactive results.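 The calls were made as follows: active = fluorescent signal decreased by at least 40%; inconclusive = no clear call, values can overlap the other calls; inactive = the rest, including activity opposite to the expected direction.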
# Assay: fibronectin fibrillogenesis inhibitors in fibroblasts, dose response, AH1F cells, Alexa488-fibronectin fluorescence, cherry-pick, set 2 (AID 1117283);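 also: AH1F fibroblasts given Alexa488-labelled fibronectin at 24 nM final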
# Settings: Alexa488-fibronectin deposition fluorescence, overnight; series mostly up to 35 µM; activity change, negative = inhibition: at the top concentration
row,SMILES,"activity change, negative = inhibition"
1,C[C@H](CO)N1C[C@H](C)[C@H](CN(C)C)Oc2cc(C#C[C@@H](C)O)ccc2S1(=O)=O,2.53%
2,CN(C)C(=O)c1ccc(-c2ccc3c(c2)[C@H]2[C@H](CCN2C(=O)c2ccc(F)cc2)[C@@H](CO)N3C)cc1,9.06% [at 30 µM]
3,C[C@H]1CN([C@@H](C)CO)C(=O)c2cc(NC(=O)C3CCCCC3)ccc2O[C@H]1CN(C)Cc1ccc(-c2ccccc2)cc1,12.3%
4,Nc1nc(-c2cc3c(cc2Cl)OCCO3)cs1,11.5%
5,COc1cccc(CNC(=O)CCc2nnc3ccc(NCCCN4CCCC4=O)nn23)c1,0.665%
6,CN1c2ccc(-c3ccccc3)cc2[C@H]2[C@H](CCN2C(=O)CN2CCOCC2)[C@H]1CO,-7.43%
7,COc1ncccc1C(=O)NC1CCCc2c1cnn2-c1ccc(C)c(C)c1 (stereo not drawn),-5.54%
8,S=C(NCC1CCCO1)Nc1ccc(Cl)cc1Cl (stereo not drawn),-0.519%
9,COC(=O)C[C@@H]1CC[C@@H]2[C@H](COc3ccc(NC(=O)Cc4cccs4)cc3C(=O)N2C)O1,7.5%
10,COc1ccc(-c2csc(CCn3nc(C)cc3C)n2)cc1OC,-4.81%
11,CN1c2ccc(-c3ccccc3)cc2[C@@H]2[C@@H](CCN2C(=O)CN2CCOCC2)[C@H]1CO,3.99% [at 30 µM]
12,O=S(=O)(c1ccccc1F)N1CC[C@H]2[C@H](CO)Nc3ccc(-c4cccc(F)c4)cc3[C@H]21,23.3%
13,c1ccc2[nH]c(SCc3cn4cccnc4n3)nc2c1,1.3%
